POLI inh: DNA polymerase iota (human) inhibition; Q9UNA4; Pol iota fluorescent replication assay, 10 min; Potency, µM (titrated, usually from 115 µM), for inactives: top-dose activity, negative = inhibition, actives largely listed as inhibitors; hit rate 1% among 390,000; AID 588590; also: potency is read from the fitted curve at half-maximal effect
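Fluorescent replication assay read twice, at 0 min and 10 min after adding 50 nM (final) substrate. Enzyme (10 nM) and compounds were first incubated 15 min at room temperature; enzyme-free buffer wells were negative controls.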
Pol kappa inh-1: DNA polymerase kappa (human) inhibition; Q9UBT6; purified Pol kappa, fluorescent DNA synthesis assay, 10 min; Potency, µM (top dose mostly 107 µM), without a hit: at the highest dose activity, negative = inhibition, most hits filed as inhibitors; hit rate 0.53% among 400,000; AID 588579; also: potency is read from the fitted curve at half-maximal effect; % is scaled to controls: 0 for no effect and ±100 for the full control effect
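Enzyme at 10 nM met test compounds for 15 min at room temperature. Substrate addition (50 nM final) began the reaction, which was monitored by fluorescence at 0 and 10 min.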
WRN helicase inh-1: blocks human WRN helicase; Potency, µM (series often up to 114 µM), for inactives: at the highest dose activity change, negative = inhibition, usual class: inhibitors; hit rate 0.46% among 360,000; WRN helicase unwinding, fluorescent forked duplex, kinetic; also: potency is read from the fitted curve at half-maximal effect; % is scaled to controls: 0 for no effect and ±100 for the full control effect; nearly all actives have a fitted effect of over 55% in size
Target sequence (Q14191 whole entry, looked up): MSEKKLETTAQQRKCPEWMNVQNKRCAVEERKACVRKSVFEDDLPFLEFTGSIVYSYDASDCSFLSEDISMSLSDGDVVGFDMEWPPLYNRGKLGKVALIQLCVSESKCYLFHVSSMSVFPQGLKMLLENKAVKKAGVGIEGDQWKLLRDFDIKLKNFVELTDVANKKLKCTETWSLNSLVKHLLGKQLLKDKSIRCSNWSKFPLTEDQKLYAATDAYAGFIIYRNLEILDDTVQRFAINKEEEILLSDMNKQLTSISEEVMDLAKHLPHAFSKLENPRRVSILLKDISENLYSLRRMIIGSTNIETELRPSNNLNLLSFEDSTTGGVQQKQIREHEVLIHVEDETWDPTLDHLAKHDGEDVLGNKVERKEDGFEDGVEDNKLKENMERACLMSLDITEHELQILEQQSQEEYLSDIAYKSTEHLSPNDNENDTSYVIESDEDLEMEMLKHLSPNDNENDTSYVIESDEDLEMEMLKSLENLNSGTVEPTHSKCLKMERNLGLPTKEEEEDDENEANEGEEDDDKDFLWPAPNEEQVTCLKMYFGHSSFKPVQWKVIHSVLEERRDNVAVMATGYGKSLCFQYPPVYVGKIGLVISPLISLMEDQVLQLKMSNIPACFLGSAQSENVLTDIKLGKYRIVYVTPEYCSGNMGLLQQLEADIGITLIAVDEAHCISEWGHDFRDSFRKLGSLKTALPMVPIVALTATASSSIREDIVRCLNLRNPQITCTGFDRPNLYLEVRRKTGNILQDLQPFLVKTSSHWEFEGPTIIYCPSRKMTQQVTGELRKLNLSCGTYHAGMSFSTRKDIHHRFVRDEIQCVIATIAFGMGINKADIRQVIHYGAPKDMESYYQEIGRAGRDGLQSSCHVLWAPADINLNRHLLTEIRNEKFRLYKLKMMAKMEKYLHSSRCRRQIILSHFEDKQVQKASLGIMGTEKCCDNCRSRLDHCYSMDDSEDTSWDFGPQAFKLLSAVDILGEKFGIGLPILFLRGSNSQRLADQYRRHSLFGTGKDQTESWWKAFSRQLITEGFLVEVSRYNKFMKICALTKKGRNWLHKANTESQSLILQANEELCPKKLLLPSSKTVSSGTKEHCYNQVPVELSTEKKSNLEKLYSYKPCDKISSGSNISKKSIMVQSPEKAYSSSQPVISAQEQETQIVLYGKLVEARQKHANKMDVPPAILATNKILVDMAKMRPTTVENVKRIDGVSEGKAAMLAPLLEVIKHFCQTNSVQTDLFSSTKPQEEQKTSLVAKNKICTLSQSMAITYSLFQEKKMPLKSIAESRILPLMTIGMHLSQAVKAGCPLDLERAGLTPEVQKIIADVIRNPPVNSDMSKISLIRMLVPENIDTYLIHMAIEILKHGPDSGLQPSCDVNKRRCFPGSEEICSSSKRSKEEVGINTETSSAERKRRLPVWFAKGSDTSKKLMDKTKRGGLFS
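Screening of the MLSMR collection measured strand separation of a quenched forked DNA duplex (100 nM) by 20 nM WRN with 2 mM ATP, all final. Compounds were preincubated with enzyme 15 min at room temperature.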
Pol eta inh-1: blocks human DNA polymerase eta activity; Potency, µM (highest dose often 114 µM), inactives show at the highest dose activity change, negative = inhibition, actives largely listed as inhibitors; Q9Y253; hit rate 1.2% among 390,000; recombinant Pol eta, fluorescent DNA replication assay; also: potency is read from the fitted curve at half-maximal effect; % is scaled to controls: 0 for no effect and ±100 for the full control effect
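Fluorescent replication assay: 50 nM final substrate added after a 15 min room-temperature compound preincubation with 10 nM enzyme. Signal taken at 0 min and again at 10 min.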
PI5P4K alpha inh: PI5P4K alpha (human) kinase inhibition; max response, %; P48426; PI5P4Kalpha enzyme, ADP-Glo luminescence, 60 min; hits give low values; hit rate 1.2% among 330,000; active = max response of -50% or lower; inconclusive = between -30% and -50%; inactive = -30% or higher; also: value at the top dose of about 77 µM; % is scaled to controls: 0 for no effect and ±100 for the full control effect
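Single end-point luminescence (ADP-Glo) quantified ADP from PI5P4Kalpha turnover; ATP 5 microM final, 1 h at RT, 0.1% CHAPS and 0.28 mM EGTA in HEPES pH 7.4.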
Pol beta inh: blocks human DNA polymerase beta activity. P06746. Pol beta primer extension/strand displacement, fluorescence kinetic. Potency, µM (top dose mostly 114 µM), for the others: at the highest dose activity change, negative = inhibition, hits mostly inhibitors. hit rate 1.3% among 340,000. AID 485314; also: potency is read from the fitted curve at half-maximal effect; % is scaled to controls: 0 for no effect and ±100 for the full control effect
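Values derive from four-parameter Hill fits of normalized kinetic data: reads at 0 and 10 min following addition of 50 nM substrate to 10 nM Pol beta preincubated 15 min with compound.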
GALK confirm: galactokinase (human) inhibition, confirmation | shares compounds with Pol eta inh-1 | purified GALK, Kinase-Glo ATP depletion luminescence | Potency, µM (titrated, usually from 115 µM), for the others: at the highest dose activity, negative = inhibition, most hits filed as inhibitors | hit rate 70% among 150
Redox cycling: redox cycling activity in phenol red-HRP assay; Phenol red-HRP H2O2 redox cycling, absorbance 600 nm; AID 2035; hit rate 40% among 150; Potency, µM (highest dose often 115 µM), inactives show top-dose activity change, negative = H2O2 signal, most hits filed as inhibitors; shares compounds with Pol eta inh-1
HEK293 viability: counter-screen for GALK inhibitors: HEK293 cell cytotoxicity; shares compounds with Pol eta inh-1; HEK-293 viability, ATP luminescence (CellTiter-Glo), 24/48 h; Potency, µM (series often up to 46.1 µM), for the others: at the highest dose activity change, negative = cytotoxicity, actives largely listed as inhibitors; hit rate 10% among 170; AID 2547; also: potency is read from the fitted curve at half-maximal effect; % is scaled to controls: 0 for no effect and ±100 for the full control effect
Pol kappa inh-2: confirmation of human DNA polymerase kappa inhibitors. purified Pol-kappa, fluorescent strand-displacement substrate. hit rate 76% among 920. Potency, µM, actives largely listed as inhibitors. shares compounds with Pol eta inh-1; also: potency is read from the fitted curve at half-maximal effect
Pol eta inh-2: Pol eta (human) inhibition, cherry-pick confirmation; shares compounds with Pol eta inh-1; Potency, µM, hits mostly inhibitors; hit rate 64% among 2,600; Pol eta primer extension, TAMRA/BHQ fluorescence, 10 min; also: potency is read from the fitted curve at half-maximal effect
WRN helicase inh-2: WRN helicase inhibition, cherry-pick retest. shares compounds with WRN helicase inh-1. WRN helicase DNA unwinding, fluorescence kinetic. Potency, µM (series often up to 57.1 µM), inactives show top-dose activity, negative = inhibition, usual class: inhibitors. hit rate 63% among 610. AID 720497; also: potency is read from the fitted curve at half-maximal effect; nearly all actives have a fitted effect of over 65% in size
TO DNA binding: binds DNA, flagged in WRN inhibitor counterscreen; thiazole orange DNA binding displacement, fluorescence; shares compounds with WRN helicase inh-1; Potency, µM (series often up to 57.1 µM), for inactives: at the top dose activity change, negative = inhibition, usual class: inhibitors; hit rate 10% among 610;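 also: drop in dye fluorescence marks compound binding to DNA; potency is read from the fitted curve at half-maximal effect; % is scaled to controls: 0 for no effect and ±100 for the full control effect; nearly all actives have a fitted effect of over 60% in size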
BLM helicase inh: counter-screen for WRN helicase inhibitors: human BLM helicase inhibition; shares compounds with WRN helicase inh-1; Recombinant BLM helicase DNA unwinding, red fluorescence; Potency, µM (highest dose often 57.1 µM), for inactives: at the top dose activity change, negative = inhibition, usual class: inhibitors; hit rate 60% among 610; AID 720503; also: potency is read from the fitted curve at half-maximal effect; nearly all actives have a fitted effect of over 60% in size
* marks the source's active call; other numbers are inactive results; ? = inconclusive; / = no result shown; [ ] = another dose, or the depositor's remark. Only some compounds are listed: those with a hit (about 2.8% of all), similar ones and a draw of the others. Unless noted, calls follow the shape of the dose curve; as a rule, active = well fitted curve in the direction sought with a large enough effect; inconclusive = small, poorly fitted or top-dose-only effect, or another doubt; inactive = no such curve, though single readings can be large; an effect the other way counts as inactive or inconclusive.

SMILES	POLI inh	Pol kappa inh-1	WRN helicase inh-1	Pol eta inh-1	PI5P4K alpha inh	Pol beta inh	Pol eta inh-2	WRN helicase inh-2	TO DNA binding	BLM helicase inh	others
N#Cc1c([N+](=O)[O-])cc([N+](=O)[O-])cc1S(=O)(=O)Cc1ccccc1	?	-9.1%	11.2µM*	?	-8.2	/	/	-24.4%	?	-23.8%
Cc1cc(/C=c2\sc3nc4ccccc4n3c2=O)c(C)n1-c1ccc(C(=O)O)cc1	44.7µM*	-38.0%	?	22.4µM*	1.8	22.4µM*	?	/	/	/
O=C(N/N=C/c1ccncc1)c1cc([N+](=O)[O-])cc([N+](=O)[O-])c1O	?	-5.2%	-21.0%[57.1 µM]	25.1µM*	?	0.4%	?	/	/	/
COc1cccc(NC(=O)COc2ccccc2C(=O)Nc2ccccc2)c1	-21.5%	-1.4%	/	/	/	/	/	/	/	/
Cc1ccc(NS(=O)(=O)c2cccc3nsnc23)cc1	30.9%	0.8%	0.0%	-10.8%	-3.3	2.9%	/	/	/	/
N#C/C(=C\c1ccc(-c2ccc(Cl)c(C(=O)O)c2)o1)c1nc2ccccc2[nH]1	22.4µM*	-24.9%	/	22.4µM*	/	?	60.1*	19.2µM*	?	13.6µM*
Cc1ccc(O)c(N=Cc2cc(Cc3ccccc3)cc([N+](=O)[O-])c2O)c1	?	?	?	79.4µM*	-63.9*	5.62µM*	/	/	/	/	Pol kappa inh-2=67*
Oc1ccc(/C=N/Nc2ncnc3c2ncn3Cc2ccccc2)cc1O	2.24µM*	?	?	3.16µM*	?	3.55µM*	47.8*	7.64µM*	19.2µM*	2.41µM*
Nc1ccc(C(CC(=O)O)n2cccc2)cc1 (stereo not given)	39.8µM*	44.7µM*	-5.7%[11.6 µM]	25.1µM*	-11.9	?	33.8*	/	/	/
N#C/C(=C\c1ccc(-c2ccc(C(=O)O)cc2)o1)c1nc2ccccc2[nH]1	31.6µM*	?	?	28.2µM*	?	?	33.8*	19.2µM*	179.1%	24.1µM*	Pol kappa inh-2=13.4*
CCN(CC)CCNS(=O)(=O)c1ccc2[nH]cc(C(=O)O)c(=O)c2c1	?	?	-12.0%[11.6 µM]	22.4µM*	/	17.8µM*	26.9*	/	/	/
Cc1ccc(NC(=O)CN2C(=O)S/C(=C\c3cccn3C)C2=O)cc1	9.1%	-8.0%	-4.5%	-11.9%	/	5.1%	/	/	/	/
O=C(O)CN1C(=O)/C(=C/c2ccc(-c3cccc(Cl)c3)o2)SC1=S	/	/	/	/	/	/	?	/	/	/	Pol kappa inh-2=33.6*
CC1=Nc2ccccc2/C1=C/c1c(C)[nH]c2ccccc12	52.3%	-7.3%	3.7%	-11.9%	?	/	/	/	/	/
COCCN1C=C2C(=O)C(C)(OC(=O)CCC(=O)OC)C(=O)C(Br)=C2C=C1c1ccc(OC)cc1 (stereo not given)	?	-19.9%	2.3%	?	-23.4	/	/	/	/	/
CC(C)c1nc(Nc2nc3ccccc3o2)nc2c1CCCC2	/	/	/	/	/	/	/	/	/	/	HEK293 viability=-28.7%
N=C1S/C(=C\c2ccco2)C(=O)N1c1ccc2c(c1)OCO2	325.3%	?	?	35.5µM*	?	20µM*	/	?	-30.0%	19.2µM*
CC(C)c1ccc(-c2nnc3n(CCc4ccccc4)c(=O)c4ccccc4n23)cc1	-8.3%	3.3%	/	-2.8%	/	-0.7%	/	/	/	/
O=C(Nc1ccccc1OCc1cc(=O)n2ccccc2n1)Nc1ccccc1C(F)(F)F	16.5%	3.1%[60.1 µM]	/	-14.6%	/	0.3%	/	/	/	/
O=C(O)CCc1nnc(SCC(=O)Nc2ccc(Cl)c(C(F)(F)F)c2)[nH]c1=O	0.4%	-9.8%	-18.3%	1.3%	-8.4	12.8%	/	/	/	/	GALK confirm=?;Redox cycling=2.1%;HEK293 viability=-8.3%
COc1cc(/C=C2\SC(=S)N(NC(=O)c3cccc(O)c3)C2=O)ccc1O	39.8µM*	-39.9%	31.6µM*	?	-19.8	15.8µM*	/	21.5µM*	3.83µM*	21.5µM*
Cn1nnnc1SCCNCc1ccc(OCc2ccc(Cl)cc2)cc1	2.9%	7.2%	/	-16.2%	/	-7.1%	/	/	/	/
CCc1ccc(NS(=O)(=O)c2ccc3[nH]cc(C(=O)N4CCCCC4)c(=O)c3c2)cc1	?	-42.0%	1.6%[11.6 µM]	?	2.4	?	?	/	/	/
CCOC(=O)c1c(-c2ccc(F)cc2)csc1NC(=O)CN1C(=O)NC2(CCCCC2C)C1=O (stereo not given)	?	?	?	?	19.8	?	/	-6.9%	-4.5%	-12.2%
COCCn1c(C)cc(O)c(C(c2ccccc2F)N2CCN(c3ccccc3)CC2)c1=O (stereo not given)	?	0.8%[60.1 µM]	/	-17.9%	/	?	/	/	/	/
O=C1/C(=C\c2ccccn2)SC(=S)N1c1ccc(S(=O)(=O)Nc2nccs2)cc1	?	?	?	17.8µM*	-70.6*	?	84.9*	/	/	/
CC1=NN(c2ccc(C(=O)O)cc2)C(=O)/C1=C\c1ccc(OC(=O)c2cccs2)cc1	?	-17.6%	5.32µM*	22.4µM*	15.0	?	?	17.1µM*	-7.1%	?
CCOc1ccccc1-n1c(=O)c2ccccc2c2ccccc2c1=O	5.2%	-17.1%	?	-20.2%	3.5	1.4%	/	-13.9%	-15.0%	-11.0%

From PubChem BioAssay
